DT40 TDP1 no CPT: qHTS for Inhibitors of human tyrosyl-DNA phosphodiesterase 1 (TDP1): qHTS in cells in absence of CPT; DT40 Tdp1-/- hTDP1 cells, no CPT, ATP luminescence, 48 h; Potency, µM (doses to about 46.2 µM), for inactives: at the highest dose activity change, negative = growth inhibition, usual class: inhibitors; 420,000 compounds, 15% hits; note: potency is the fitted concentration of half-maximal effect; nearly all actives have a fitted effect of over 55% in size
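Chicken DT40 Tdp1-/- cells complemented with human TDP1, screened without camptothecin (DMSO vehicle only), 400 cells/well. Compounds pin-transferred, cells incubated at 37 °C for at least 48 hr. Growth read as ATP-dependent luminescence (CellTiter-Glo, 30 min at RT).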
DT40 TDP1 CPT: growth inhibition of DT40 Tdp1-/-;hTDP1 cells with camptothecin (screen for TDP1 inhibitors); chicken DT40 Tdp1-/-;hTDP1 cells + 20 nM CPT, ATP luminescence, 48 h; Potency, µM (doses to about 46.2 µM), without a hit: at the highest dose activity change, negative = growth inhibition, most hits filed as inhibitors; 420,000 compounds, 12% hits; note: potency is the fitted concentration of half-maximal effect; nearly all actives have a fitted effect of over 55% in size
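Chicken DT40 Tdp1-/- cells stably complemented with human TDP1 were seeded at 400 cells/well in medium containing 20 nM camptothecin, exposed to pin-transferred compounds, and grown at 37 °C for at least 48 hr. Viability was read as ATP luminescence.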
IL-1B inflam inh: inhibitors of inflammasome signaling (IL-1 beta secretion); THP-1 LPS/ATP IL-1B secretion, AlphaLISA, 16 h; hits give low values; activity change, % at 57.5 µM; 360,000 compounds, 4.7% hits; AID 743279; in the data active = activity change below about -50%; inconclusive = mostly about -30% to -49%
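THP-1 cells pretreated 1 hr with compounds (up to 57.5 uM final), then stimulated with LPS (250 ng/mL final) plus ATP (1.25 mM final); secreted IL-1B measured by AlphaLISA after 16 hr, decreased signal indicating inhibition.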
Six1-Eya2 inh: inhibitors of human Six1/Eya2 interaction; Q15475+O00167; AlphaScreen GST-Six1/His-Eya2 binding, biochemical; hits give low values; activity change, % (concentration not given with the values); 360,000 compounds, 0.56% hits; in the data active = activity change below about -65%; inconclusive = mostly about -30% to -63%
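Six1/Eya2 binding was read as AlphaScreen signal after compounds were pinned into GST-Six1 plus His-tagged Eya2 (5X stock 250/500 nM) in pH 8.0 Tris/NaCl/TCEP buffer, beads added, then incubated 1 h, 37 C, dark.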
TDP1 inh: inhibitors of human tyrosyl-DNA phosphodiesterase TDP1. recombinant TDP1, AlphaScreen DNA substrate cleavage. Potency, µM (doses to about 130 µM), for inactives: top-dose activity change, negative = inhibition, actives largely listed as inhibitors. 350,000 compounds, 0.28% hits. AID 485290; note: potency is the fitted concentration of half-maximal effect; nearly all actives have a fitted effect of over 40% in size
Target sequence (Q9NUW8 whole entry, looked up): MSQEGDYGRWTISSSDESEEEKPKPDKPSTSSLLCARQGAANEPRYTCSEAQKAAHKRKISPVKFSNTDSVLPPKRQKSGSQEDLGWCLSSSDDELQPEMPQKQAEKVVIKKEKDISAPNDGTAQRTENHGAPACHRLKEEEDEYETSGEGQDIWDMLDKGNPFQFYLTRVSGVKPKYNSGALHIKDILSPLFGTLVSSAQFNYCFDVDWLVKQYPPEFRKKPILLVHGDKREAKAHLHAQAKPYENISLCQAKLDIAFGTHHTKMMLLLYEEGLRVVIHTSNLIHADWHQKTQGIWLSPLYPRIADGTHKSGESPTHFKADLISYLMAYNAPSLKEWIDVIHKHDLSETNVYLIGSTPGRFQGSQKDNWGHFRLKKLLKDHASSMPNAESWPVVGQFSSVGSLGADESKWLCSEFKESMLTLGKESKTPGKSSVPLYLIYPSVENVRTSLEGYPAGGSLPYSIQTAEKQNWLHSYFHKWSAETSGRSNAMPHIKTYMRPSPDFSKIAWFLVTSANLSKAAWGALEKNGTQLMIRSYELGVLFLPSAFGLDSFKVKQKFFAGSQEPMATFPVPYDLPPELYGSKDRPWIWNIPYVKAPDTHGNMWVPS
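Recombinant human Tdp1 (E. coli-expressed, 1 nM final) preincubated with compounds 15 min at room temperature, then 5'-biotin/3'-phosphotyrosine-FITC DNA substrate (15 nM final) added for 5 min. AlphaScreen beads (10 ug/ml final) added 10 min; cleavage lowers signal.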
CtBP-E1A inh: CtBP/E1A binding inhibition; AlphaScreen GST-E1A/His-CtBP binding, 1536-well; hits give low values; activity change, % (concentration not given with the values); 340,000 compounds, 0.49% hits; AID 651724; in the data active = activity change below about -65%; inconclusive = mostly about -30% to -63%
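Homogeneous bead-based format: GST-tagged E1A captured on glutathione donor beads, His-tagged CtBP on nickel acceptor beads; compounds precede bead addition by 2 h at 37 °C.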
An asterisk follows results filed as active; ? = inconclusive; . = not tested or not shown; [ ] = dose if it differs, or a comment. A selection: hits, their analogues and other compounds. The true share with any hit is near 18%. Unless noted, calls come from the whole dose curve; as a rule, active = well fitted curve in the direction sought with a large enough effect; inconclusive = small, poorly fitted or top-dose-only effect, or another doubt; inactive = no such curve, though single readings can be large; an effect the other way counts as inactive or inconclusive. % is set by controls: 0 for no effect and ±100 for the full control effect.

SMILES | DT40 TDP1 no CPT | DT40 TDP1 CPT | IL-1B inflam inh | Six1-Eya2 inh | TDP1 inh | CtBP-E1A inh
O=[N+]([O-])c1cc(/C=N/N/C(=N/c2ccccn2)c2ccccn2)ccc1O | 4.6µM* | 3.3µM* | 111 | -86* | 8% | ?
Cc1coc2cc3oc(=O)c(CCC(=O)NCC(=O)O)c(C)c3cc12 | 3% | 3% | 30 | -5 | . | -4
COc1ccc(S(=O)(=O)N(Cc2nc(-c3ccccc3)no2)C2CCCCC2)cc1 | 9.2µM* | 16µM* | . | . | -4% | .
O=C(Nc1ccccc1Cl)N1CCN(c2ccc3nnc(-c4ccc(F)cc4)n3n2)CC1 | 16µM* | 18µM* | -25 | 0 | 2% | -20
Fc1cccc(-c2nnn3c2nc(Cl)c2ccccc23)c1 | 2.6µM* | 2.6µM* | 29 | -2 | -1% | 0
O=C(NCC(=O)N(c1ccc2c(c1)OCO2)C(C(=O)NC1CCCC1)c1ccncc1)c1ccco1 (stereo not given) | 23µM* | 23µM* | 21 | 0 | . | -1
CCn1cc(C(=O)O)c(=O)c2cc(F)c(N3CCN[C@@H](C)C3)c(F)c21 | . | . | . | . | 5%[56.1 µM] | .
CC1=C(C(=O)OC2CCCC2)C(c2coc3ccc(C)cc3c2=O)C2=C(CCCC2=O)N1 (stereo not given) | 21µM* | ? | -16 | 2 | 3% | .
CC(C)[C@@H](N)C(=O)NC[C@H]1O[C@@H](n2cnc3c(=O)[nH]c(N)nc32)[C@H](O)[C@@H]1O | -3% | -2% | 34 | 0 | . | 0
COc1ccc(-c2nnnn2-c2ccccc2OC)cc1 | ? | ? | 13 | 1 | 2% | 12
Cc1cccc(NC(=O)COC(=O)c2ccc3nc(C)c(C)nc3c2)c1 | 3% | -5% | -11 | 5 | -2% | -12
COC(=O)c1ccc(C(=O)OC)c(NC(=S)N2CCN(c3cccc(Cl)c3)CC2)c1 | ? | -22% | 0 | -21 | 3% | -16
COc1ccc(CNC(=O)C(C)OC(=O)CO/N=C(\C)c2ccc3c(c2)OCO3)cc1 (stereo not given) | -9% | -7% | 1 | -2 | -2% | -5
COc1cccc(NC(=O)C2CCN(c3nn4cc(-c5ccc(F)cc5)nc4s3)CC2)c1 | ? | 13µM* | . | . | 6% | .
Cc1nc(S(=O)(=O)N(C)c2ccccc2)c(C#N)c(C)c1Cl | 23µM* | 23µM* | ? | -2 | -4% | -1
Cc1ccc(C)c(N2CCN(CC(=O)Nc3ccc([N+](=O)[O-])cc3C(=O)Nc3ccccc3F)CC2)c1 | ? | ? | 30 | -18 | 6% | -12
NC(=O)[C@@H]1CC2(CC(c3cccc(NC(=O)COc4ccc(Cl)cc4)c3)=NO2)CN1C(=O)c1ccccc1 (stereo not given in full) | ? | ? | -65* | 1 | 2% | -1
CC1CCCN(S(=O)(=O)c2ccc(C(=O)Nc3nnc(-c4ccccc4Cl)o3)cc2)C1 (stereo not given) | 6.5µM* | 2.9µM* | 17 | -1 | 5% | 3
Cc1cccc(-n2nc(C(=O)Nc3ccccc3)n3c(=O)cc(-c4ccccc4)nc23)c1 | 16µM* | ? | -9 | 7 | 1% | 5
O=[N+]([O-])c1cccc(NC(=S)N2CCCC2)c1 | 20% | -17% | 18 | 4 | 0% | 0
NNc1nnnc2c1sc1nc(N3CCOCC3)c3c(c12)CCCC3 | ? | ? | 0 | -2 | -3% | .
O=C(N/N=C/c1ccoc1)c1ccc(Cl)cc1 | 1% | -7% | -5 | -15 | 3% | -17
COc1ccc(S(=O)(=O)NCCOc2ccccc2)cc1-n1cnnn1 | -16% | -5% | -50* | 24 | 5% | 20
CCNc1nc(SCC(=O)OC)nc(N2CCOCC2)n1 | -5% | -8% | 8 | 2 | 0% | 6
COc1ccc(N2CCN(CC(O)COc3ccc4c(c3)CCC4)CC2)cc1 (stereo not given) | 23µM* | 18µM* | ? | ? | 8% | ?
SMILES | DT40 TDP1 no CPT | DT40 TDP1 CPT | IL-1B inflam inh | Six1-Eya2 inh | TDP1 inh | CtBP-E1A inh
COc1ccccc1NC(=S)NC1CCCCC1 | -14% | 2% | -16 | 1 | -11% | -9
O=S(=O)(c1ccc(Cl)cc1)c1nc(-c2ccccc2F)oc1NCCCN1CCOCC1 | ? | ? | -74* | -3 | 9% | 10
COc1ccc2c(c1)[C@H]1[C@H](CO2)[C@H](c2ccccc2)[C@]2(C)C(=O)Nc3cc(Cl)ccc3C(=O)N12 | ? | ? | -20 | -18 | . | -2
COc1cccc(CN(C)C(=O)c2cc(COc3ccc(-n4cncn4)cc3)on2)c1 | 18µM* | 21µM* | 6 | 0 | 5% | 5
COC(=O)c1ccc(CNC(=O)COC(=O)/C=C/c2ccc(OC)c(OC)c2)cc1 | -27% | -10% | 21 | -4 | -1% | .
CCOc1ccc(NS(=O)(=O)c2ccc(C(=O)NCCCN3CCCC3=O)cc2)cc1 | 18µM* | ? | 2 | -1 | 5% | 10
O=C(Nc1cc(Cl)cc(Cl)c1)c1cccc(OC(F)F)c1 | ? | 18µM* | -95* | 20 | -5% | 21
Cc1[nH]nc2c1C(c1cc(Br)cs1)C(C#N)=C(N)O2 (stereo not given) | 5.2µM* | 4.1µM* | -101* | -11 | -1% | -15
O=C(Cn1cc(S(=O)(=O)Cc2ccccc2F)c2ccccc21)Nc1ccc(F)c(Cl)c1 | ? | ? | . | . | 7% | .
O=C(N/N=C/c1ccccc1[N+](=O)[O-])c1ccc2c(c1)OCCO2 | -18% | -23% | -18 | 3 | 0% | 0
CC(NC(=O)C1CCC(CNC(=O)[C@@H]2Cc3ccccc3CN2)CC1)c1ccccc1 (stereo not given in full) | 9% | -22% | 2 | 0 | 7% | 1
CCCCCCCn1c(=N)n(CC(=O)c2ccco2)c2ccccc21 | ? | 21µM* | -80* | -1 | 4% | 0
O=C(Nc1ccc(Br)cc1)N1CCC(CN2CCCC2)CC1 | -13% | ? | . | . | 6% | .
COc1ccc(-c2cc(C(F)(F)F)nc(SCCC(=O)N3CCCC3)n2)cc1 | ? | ? | -52* | 4 | 2% | 2
O=C(Cn1cc(SCc2ccc(C(F)(F)F)cc2)c2ccccc21)N1CCCCC1 | 23µM* | ? | . | . | 5% | .
O=C(N/N=C/c1ccccc1O)c1cc(=O)[nH]c2ccccc12 | . | . | . | . | 1% | .
Cc1ccc(C2(C)NC(=O)N(CC(=O)N3CCN(S(=O)(=O)c4ccc(Cl)s4)CC3)C2=O)cc1 (stereo not given) | ? | 21µM* | -6 | -1 | . | -10
COc1ccc(/C=N/Nc2nc(Nc3ccccc3)nc(N3CCCC3)n2)cc1[N+](=O)[O-] | 16µM* | ? | -88* | 13 | 5% | 10

Screening data (PubChem)
